According to PubChem BioAssay (Tox21):
Records with an inconclusive call do not appear. A call without a number means that no potency is given here. Values without a mark were called inactive. The source made the active and inactive calls. Calls come from the whole dose curve; as a rule, active = well fitted cell-killing curve with a large enough effect in the repeat runs; inconclusive = weak or mixed curves, or effect the other way; inactive = flat fitted curve, though single readings scatter.

Key:
[1] = cAMP Responsive Elements (CRE) small molecule antagonists, cell-based qHTS assay: qHTS cell viability counter screen (AID 2060913); note: nearly all actives have a fitted effect of over 40% in size
In short: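 CRE-bla HEK293T cells (2,000/well, 18 h) given compound plus NKH477 0.25 uM final for 3 h at 37C; viability counter-screen by CellTiter-Glo luminescence in same wells after 30 min.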

[2] = cAMP Responsive Elements (CRE) small molecule agonists, cell-based qHTS assay: qHTS cell viability counter screen (AID 2060914);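 note: viability read after 3 h of compound exposure; nearly all actives have a fitted effect of over 50% in size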
In short: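 CRE-bla HEK 293T cells, plated 18 h at 37 °C, were exposed to compounds for 3 h at 37 °C/5% CO2. Viability was then measured in the same wells by CellTiter-Glo luminescence after 30 min at room temperature.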
Potency is the fitted concentration of half-maximal effect.

| Compound | Potency [1] | Potency [2] | viability change, negative = cytotoxic [1] | activity change, negative = cytotoxicity [2] |
| --- | --- | --- | --- | --- |
| CCN(CC)CCOC(=O)C1(c2ccccc2)CCCC1 | inactive | inactive | – | – |
| O=C1CCCCCCCCCCCN1 | inactive | inactive | – | – |
| C[C@@H]1CCC[C@H](C)N1 | inactive | inactive | – | – |
| CCCS(=O)c1ccc2nc(NC(=O)OC)[nH]c2c1 (stereo not given) | inactive | inactive | – | – |
| CC1CCC(C(C)(C)O)CC1 (stereo not given) | inactive | inactive | – | – |
| Nc1nc(=O)n([C@@H]2O[C@H](CO)[C@@H](O)[C@@H]2F)cc1I | inactive | inactive | – | – |
| NC(=O)CC[C@@H](N)C(=O)O | inactive | inactive | – | – |
| ClCCOCCOCCCl | inactive | inactive | – | – |
| CCCCN(CCCC)CCCC | inactive | inactive | – | – |
| CC1COc2ccccc2N1C(=O)C(Cl)Cl (stereo not given) | inactive | inactive | – | – |
| Cc1cc(C)c(C)cc1C | inactive | inactive | – | – |
| O=C(c1ccc(F)cc1)C1CCN(CCn2c(=S)[nH]c3ccccc3c2=O)CC1 | inactive | inactive | – | – |
| CC(O)(P(=O)(O)O)P(=O)(O)O | inactive | inactive | – | – |
| O=[N+]([O-])c1ccc2[nH]ncc2c1 | inactive | inactive | – | – |
| Oc1cn2c(n1)Nc1ccc(Cl)c(Cl)c1C2 | – | – | 7.34% [at 18.9 µM] | -5.61% [at 18.9 µM] |
| CCc1ccc(Br)cc1 | inactive | inactive | – | – |
| C=CS(=O)(=O)O | inactive | inactive | – | – |
| CCCCc1ncc(/C=C(\Cc2cccs2)C(=O)O)n1Cc1ccc(C(=O)O)cc1 | inactive | inactive | – | – |
| O=C[C@@H](O)[C@H](O)[C@H](O)CO | inactive | inactive | – | – |
| OCc1ccc(Cl)cc1Cl | inactive | inactive | – | – |
| O=c1[nH]nnc2ccccc12 | inactive | inactive | – | – |
| C=CC(C)=CCC=C(C)C | inactive | inactive | – | – |
| CCn1cc(C(=O)O)c(=O)c2cnc(N3CCCC3)nc21 | – | – | 3.75% [at 8.39 µM] | -22.5% [at 8.39 µM] |
| CCOC(=O)CC#N | inactive | inactive | – | – |

| Compound | Potency [1] | Potency [2] | viability change, negative = cytotoxic [1] | activity change, negative = cytotoxicity [2] |
| --- | --- | --- | --- | --- |
| Cc1cc(O)c(C(C)(C)C)cc1C(C)(C)C | 43.3 µM (active) | 48.6 µM (active) | – | – |
| CC(=O)OCC(=O)[C@@]1(O)CCC2C3CCC4=CC(=O)CC[C@]4(C)C3[C@@H](O)C[C@@]21C (stereo not given in full) | inactive | inactive | – | – |
| Nc1nnnn1-c1ccccc1 | inactive | inactive | – | – |
| COC(OC)C(C)c1ccccc1 (stereo not given) | inactive | inactive | – | – |
| Cn1c(=O)c2c(ncn2CC(O)CO)n(C)c1=O (stereo not given) | inactive | inactive | – | – |
| O=C(O)c1cc2ccccc2nc1C(=O)O | inactive | inactive | – | – |
| CCOC(=O)CC | inactive | inactive | – | – |
| O=C=NCCCCCCN=C=O | inactive | inactive | – | – |
| Cc1cccc(C(=O)O)c1 | inactive | inactive | – | – |
| CCCCCCCCCCCSCC(=O)O | inactive | inactive | – | – |
| C=CC(C)(CCC=C(C)C)OC(=O)c1ccccc1 (stereo not given) | inactive | inactive | – | – |
| Cc1occc1S | inactive | inactive | – | – |
| O=C1CCCN1CCO | inactive | inactive | – | – |
| CC(=O)Nc1ccc(S(=O)(=O)Nc2cc(C)on2)cc1 | inactive | inactive | – | – |
| Cc1ccc(C(=O)C(=O)O)cc1C | inactive | inactive | – | – |
| Cc1scc2c1N(C(=O)CN1CCN(C)CC1)c1ccccc1NC2=O | inactive | inactive | – | – |
| CC1(C)C(=O)N(Cl)C(=O)N1Cl | inactive | inactive | – | – |
| OC1C(O)C(O)C(O)C(O)C1O (stereo not given) | inactive | inactive | – | – |
| Cc1ccc(CO)cc1 | inactive | inactive | – | – |
| CN1[C@@H]2CC(OC(=O)[C@H](CO)c3ccccc3)C[C@H]1[C@@H]1O[C@@H]12 (stereo not given in full) | inactive | inactive | – | – |
| CC1COc2ccccc2N1 (stereo not given) | inactive | inactive | – | – |
| CCCCC(CC)COC(=O)CCCCC(=O)OCc1ccccc1 (stereo not given) | inactive | inactive | – | – |
| Cc1cccc(C)c1NC(=O)c1ccc(N)cc1 | inactive | inactive | – | – |
| CCCCCc1ccco1 | inactive | inactive | – | – |

| Compound | Potency [1] | Potency [2] | viability change, negative = cytotoxic [1] | activity change, negative = cytotoxicity [2] |
| --- | --- | --- | --- | --- |
| CCCCCCC(=O)O | inactive | inactive | – | – |
| N#CSCSc1nc2ccccc2s1 | inactive | inactive | – | – |
| CCO[Si](CCCS)(OCC)OCC | inactive | inactive | – | – |
| O=c1[nH]c(=O)n([C@H]2C[C@H](O)[C@@H](CO)O2)cc1C(F)(F)F | inactive | inactive | – | – |
| CC(C)(C)C(=O)C(=O)O | inactive | inactive | – | – |
| CCC(C)(C)C1CCC(OC)CC1 (stereo not given) | inactive | inactive | – | – |
| Clc1sc(Cl)c(Cl)c1Cl | inactive | inactive | – | – |
| CC(C)COC(=O)c1ccccc1 | inactive | inactive | – | – |
| CCCCNc1ccc(NCCCC)c2c1C(=O)c1ccccc1C2=O | – | – | 6.2% [at 18.9 µM] | -7.45% [at 18.9 µM] |
| O=C1CCCCCCCCCCOCCCCO1 | inactive | inactive | – | – |
| NS(=O)(=O)c1cc(-c2nn[nH]n2)c(NCc2cccs2)cc1Cl | inactive | inactive | – | – |
| O=c1[nH]c2ccccc2c(=O)n1CCCl | inactive | inactive | – | – |
| CCCN[C@H]1CCc2nc(N)sc2C1 | inactive | inactive | – | – |
| CN1[C@@H]2CC[C@H]1CC(OC(=O)C(CO)c1ccccc1)C2 (stereo not given in full) | inactive | inactive | – | – |
| CC(CC=O)CC(C)(C)C (stereo not given) | inactive | inactive | – | – |
| CC(C)C1OCCN1CCOC(=O)NCCCCCCNC(=O)OCCN1CCOC1C(C)C (stereo not given) | inactive | inactive | – | – |
| CCCCOCC | inactive | inactive | – | – |
| O=C(NCCN1CCOCC1)c1ccc(Cl)cc1 | inactive | inactive | – | – |
| Cc1cc(N)no1 | inactive | inactive | – | – |
| CO[Si](CCC1CCC2OC2C1)(OC)OC (stereo not given) | inactive | inactive | – | – |
| C=C1C(=C/C=C2\CCC[C@]3(C)[C@@H]([C@H](C)/C=C/[C@@H](O)C4CC4)CC[C@@H]23)C[C@@H](O)C[C@@H]1O | inactive | inactive | – | – |
| NS(=O)(=O)c1cc(C(=O)NN2C[C@H]3[C@H]4CCC(C4)[C@H]3C2)ccc1Cl | inactive | inactive | – | – |
| CCCCCCCCCOC(=O)c1ccccc1C(=O)OCCCCCCCCC | inactive | inactive | – | – |
| O=S(=O)(Oc1ccc(Cl)cc1)c1ccccc1 | inactive | inactive | – | – |

| Compound | Potency [1] | Potency [2] | viability change, negative = cytotoxic [1] | activity change, negative = cytotoxicity [2] |
| --- | --- | --- | --- | --- |
| N[C@@H]1CONC1=O | inactive | inactive | – | – |
| CN(C)CCn1nnnc1SCC1=C(C(=O)O)N2C(=O)[C@@H](NC(=O)Cc3csc(N)n3)[C@H]2SC1 | inactive | inactive | – | – |
| CC/C=C\CCOC(=O)C(C)C | inactive | inactive | – | – |
| CN(C)CCN(Cc1ccc(Cl)cc1)c1ccccn1 | inactive | inactive | – | – |
| COc1cc(C(=S)N2CCOCC2)ccc1O | inactive | inactive | – | – |
| CCCCCCC[N+](CC)(CC)CCCCc1ccc(Cl)cc1 | inactive | inactive | – | – |
| O=C(Cl)c1ccccc1[N+](=O)[O-] | inactive | inactive | – | – |
| Cc1cccc(C)c1NC(=O)c1ccccc1C(=O)O | inactive | inactive | – | – |
| OCc1ccccn1 | inactive | inactive | – | – |
| NC(=O)c1ccccc1O | inactive | inactive | – | – |
| O=C(O)c1cc(C(=O)O)cc(C(=O)O)c1 | inactive | inactive | – | – |
| NC(=O)N(O)[C@@H]1C=C[C@H](Oc2cccc(Oc3ccc(F)cc3)c2)C1 | inactive | inactive | – | – |
| CCCCCCC(=O)OCC | inactive | inactive | – | – |
| N[C@@H](Cc1c[nH]c2ccccc12)C(=O)O | inactive | inactive | – | – |
| CCn1cc(C(=O)O)c(=O)c2cnc(N3CCNCC3)nc21 | inactive | inactive | – | – |
| CCOC(=O)[C@@](C)(N)Cc1ccc(O)c(O)c1 | inactive | inactive | – | – |
| CN1CCC(OC(c2ccccc2)c2ccccc2)CC1 | inactive | inactive | – | – |
| CCO[Si](C)(OCC)OCC | inactive | inactive | – | – |
| CC12CCC(C1)C(C)(C)C2O (stereo not given) | inactive | inactive | – | – |
| Oc1c(Cl)ccc(Cl)c1Cl | inactive | inactive | – | – |
| COCCOCCOCCOCCOC | inactive | inactive | – | – |
| Cc1cc(=O)oc2cc(O)ccc12 | inactive | inactive | – | – |
| COc1ccccc1N1CCN(CCCCNC(=O)c2ccc(-c3ccc(C(C)=O)cc3)cc2)CC1 | inactive | inactive | – | – |
| CCCCCC(C)N (stereo not given) | inactive | inactive | – | – |

| Compound | Potency [1] | Potency [2] | viability change, negative = cytotoxic [1] | activity change, negative = cytotoxicity [2] |
| --- | --- | --- | --- | --- |
| CC(C)(C)c1cc(O)c(C(C)(C)C)cc1O | inactive | inactive | – | – |
| CC1(C)OC(=O)Nc2ccc(Br)cc21 | inactive | inactive | – | – |
| CCCCCCCCC(CCCCCC)C(=O)O (stereo not given) | inactive | inactive | – | – |
| O=C1OC(=O)c2cc(Oc3ccc4c(c3)C(=O)OC4=O)ccc21 | inactive | inactive | – | – |
| CNC[C@H](O)c1cccc(O)c1 | inactive | inactive | – | – |
| O=c1[nH]c2ccc(S(=O)CCN3CCC(Cc4ccc(F)cc4)CC3)cc2o1 (stereo not given) | inactive | inactive | – | – |
| O=C(c1ccccc1)c1ccc(O)cc1 | inactive | inactive | – | – |
| CC(C)NCC(O)c1ccc(NS(C)(=O)=O)cc1 (stereo not given) | inactive | inactive | – | – |
| CN(C)CCCN1c2ccccc2CCc2ccccc21 | inactive | inactive | – | – |
| O=C(O)c1cc(C(=O)O)cc([N+](=O)[O-])c1 | inactive | inactive | – | – |
| COc1cc(Cl)c(OC)cc1N | inactive | inactive | – | – |
| O=C(OCCOCCOCCOC(=O)c1ccccc1)c1ccccc1 | inactive | inactive | – | – |
| C=CC(=O)OCCC(=O)O | inactive | inactive | – | – |
| CC(=O)N(O)CCCCCNC(=O)CCC(=O)N(O)CCCCCNC(=O)CCC(=O)N(O)CCCCCN | inactive | inactive | – | – |
| CC(C)(Oc1ccc(C2CC2(Cl)Cl)cc1)C(=O)O (stereo not given) | inactive | inactive | – | – |
| CC1=CP(=O)(c2ccccc2)CC1 (stereo not given) | inactive | inactive | – | – |
| O=C(O)c1ccc(Cl)c(Cl)c1 | inactive | inactive | – | – |
| O=C1CCCCCN1 | inactive | inactive | – | – |
| COc1ccc(C2CNC(=O)C2)cc1OC1CCCC1 (stereo not given) | inactive | inactive | – | – |
| NCCCN1CCOCC1 | inactive | inactive | – | – |
| O=C(/C=C/c1ccc([N+](=O)[O-])cc1)c1ccccc1 | inactive | inactive | – | – |
| CC(=O)c1ccc(O)c(C(N)=O)c1 | inactive | inactive | – | – |
| O=C(O)CCCCCCCCCCC(=O)O | inactive | inactive | – | – |
| CS(=O)(=O)CCNCc1ccc(-c2ccc3ncnc(Nc4ccc(OCc5cccc(F)c5)c(Cl)c4)c3c2)o1 | inactive | inactive | – | – |
